Source: PubChem BioAssay (NCI)
Several values for one entry are separate records, joined by “and”; a condition that tells them apart may be missing. Equal entries are not always repeated. About 79,000 compounds went through this panel and 15% of them were active in at least one assay; those are over-represented in the sample as a whole. Activity calls are given as the source filed them. Rule as the data show it: active = growth inhibition above about 70%; inactive = the rest.

Legend:
[1] = NCI Yeast Anticancer Drug Screen. Data for the rad50 strain (AID 155);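 also: 0% = growth of vehicle-only cultures of the same strain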; conditions: S. cerevisiae rad50 strain growth inhibition; at 50.0 µM; hits give high values
Summary of the method: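 Growth of the mutant yeast was measured after compound exposure and referenced to vehicle-treated cultures.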

[2] = NCI Yeast Anticancer Drug Screen. Data for the mec2-1 strain (AID 157); conditions: S. cerevisiae mec2-1 strain, at 50.0 µM, hits give high values
Summary of the method: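 Each compound was tested on mec2-1 yeast, a strain altered in DNA damage repair or cell cycle control. Growth inhibition is reported relative to vehicle.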

[3] = NCI Yeast Anticancer Drug Screen. Data for the sgs1 mgt1 strain (AID 161);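 also: 0% = growth of cultures given vehicle only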; conditions: S. cerevisiae sgs1 mgt1 strain, at 50.0 µM, hits give high values
Summary of the method: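 Genetically altered yeast, compound exposure, growth inhibition relative to vehicle.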

[4] = NCI Yeast Anticancer Drug Screen. Data for the cln2 rad14 strain (AID 165);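 also: 0% = growth equal to vehicle treated cultures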; conditions: S. cerevisiae cln2 rad14 strain, at 50.0 µM, hits give high values
Summary of the method: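 Test compounds were added to cln2 rad14 yeast cultures; inhibition of growth was then determined by comparison with vehicle treatment.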

[5] = NCI Yeast Anticancer Drug Screen. Data for the bub3 strain (AID 167); conditions: S. cerevisiae bub3 mutant strain, at 50.0 µM, hits give high values
Summary of the method: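 Whole-cell yeast assay. The mutant strain was incubated with compounds, and growth inhibition was determined by comparison with vehicle-treated cells.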

[6] = NCI Yeast Anticancer Drug Screen. Data for the mlh1 rad18 strain (AID 175); conditions: S. cerevisiae mlh1 rad18 strain growth inhibition; at 50.0 µM; hits give high values
Summary of the method: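 Inhibition values reflect reduced growth of mutant yeast versus vehicle-treated controls following compound exposure; the mutations affect DNA damage repair.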

Measured: growth inhibition

COC1=CCC2=C(CC[C@H]3[C@H]2CCP3C)C1 (some centres undefined)
inactive: [1] 8.65% | [2] -10.8% | [3] -7.85% | [4] -17.9% | [5] 0.9% | [6] 5.25%

C=C1CCC2CC1C2(C)C (centres undefined) (tested in a mixture with another compound)
inactive: [1] 7.95% | [2] -14.2% | [3] -5.7% | [4] -2.7% | [5] 5.85% | [6] -23.9%

CC1(C)N=C(NN=C2CCCCC2)SP1(=O)NNc1ncccn1 (centres undefined)
inactive: [1] 30.1% | [2] 11.7% | [3] 25.8% | [4] 1.95% | [5] 15.1% | [6] 23.2%

COc1ccc(/C=C\[N+](=O)[O-])cc1OCc1ccccc1
inactive: [1] 7.2% | [2] 8.35% | [3] 22.6% | [4] -13.6% | [5] 7.2% | [6] 8.05%

O=c1[nH]cc(CCl)c(=O)[nH]1
inactive: [1] 3.2% | [2] -17.2% | [3] 6.3% | [4] 25.9% | [5] 4.85% | [6] -0.15%

C/C(=N\N1CN(C(C)C(=O)O)P(N(CCO)CCO)N=C1N)c1cccs1 (centres undefined)
inactive: [1] -5.45% | [2] -11.2% | [3] 5.85% | [4] -18.6% | [5] 7.95% | [6] -8.4%

O=C(N=[C-]c1ccc[oH+]1)c1cccnc1.O=C(N=[C-]c1ccc[oH+]1)c1cccnc1.[Ni+2]
inactive: [1] -24.7% | [2] -34.5% | [3] -3.4% | [4] -25.4% | [5] -31.8% | [6] 5.65%

NC(=O)NNC(=O)C(Cl)(Cl)Cl
inactive: [1] -0.45% | [2] -8.55% | [3] 5.6% | [4] -63.3% | [5] -4.65% | [6] -14.2%

COCCCCCC(=O)CP(=O)(OC)OC
inactive: [1] -7.15% | [2] -1.4% | [3] -1.2% | [4] -12.9% | [5] -6.4% | [6] 8.95%

CCCCCCCCCCNP(=S)(NCCCCCCCCCC)c1ccccc1
inactive: [1] 26.8% | [2] 4.7% | [3] 27.9% | [4] -19.8% | [5] -14.8% | [6] 2.6%

O=S(O)(O)=S.[Co+3].[NH-]CC[NH-].[NH-]CC[NH-].[NH2-].[NH2-]
inactive: [1] -8.05% | [2] -6.85% | [3] 2% | [4] -19.4% | [5] 14.8% | [6] 7.05%

O=C(COc1ccc(Cl)c(Cl)c1)Nc1ccc[n+](Cc2ccc(Cl)c(S(=O)(=O)F)c2)c1
active: [1] 98.2% | [2] 90.7% | [3] 95.3% | [4] 79.3% | [5] 78.2% | [6] 98.5%

Clc1ccc(C2ON2c2ccccc2)cc1 (centres undefined) (tested in a mixture with another compound)
inactive: [1] 3.1% | [2] 14.6% | [3] 16.2% | [4] 4.45% | [5] -8.4% | [6] 18.2%

CN1CNC2C(=O)CCC2c2ccccc21 (centres undefined)
inactive: [1] -12.2% | [2] -39.8% | [3] -21.3% | [4] -7.4% | [5] -28.9% | [6] -9.1%

CCOC(=O)CC(=O)C(F)(F)F.CCOC(=O)CC(=O)C(F)(F)F.[Ni]
inactive: [1] -21% | [2] 14.4% | [3] -12.2% | [4] 24.4% | [5] 12.6% | [6] -0.95%

COc1cc2c(c(OC)c1OC)-c1ccc(O)c(=O)cc1[C@@H](NC(C)=O)CC2
inactive: [1] 24% and 43.6% | [2] 1.95% and 34.6% | [3] 54.9% | [4] 35.5% | [5] 62.5% | [6] 22.9% and -13.1%

C[C@]12Cc3sc(N)nc3C[C@@H]1CC[C@@H]1[C@@H]2CC[C@@]2(C)[C@H]1CC[C@]2(C)O
inactive: [1] -21.5% | [2] -18.4% | [3] 11% | [4] -32% | [5] 25.6% | [6] -4.95%

COC(=O)C1C2CCCN2OC1(C)CO (centres undefined)
inactive: [1] -2.6% | [2] 12.5% | [3] 12.4% | [4] 2.45% | [5] 12.9% | [6] 2.1%

CN(C)C(=S)Oc1c(Cl)cc(S(=O)(=O)F)cc1Cl
inactive: [1] 35.4% | [2] 12.9% | [3] 15.2% | [4] 19.6% | [5] -6.5% | [6] 21.4%

CN1C(=O)N(C)P1(Cl)(Cl)Cl
inactive: [1] 18.6% | [2] -6.15% | [3] 3.15% | [4] -36.6% | [5] 0.2% | [6] -14.9%

C[C@H](N)[C@H](O)c1ccccc1
inactive: [1] 7.45% and 0.25% | [2] -14.4% and 4.7% | [3] -7.4% and -7.8% | [4] -8.35% and -18.5% | [5] -4.3% and 0.95% | [6] -7.3% and -1.15%

[Cl][Hg][c]1cccc(I)c1N=Nc1ccccc1
inactive: [2] 21.3% | [3] 66.2% | [4] 4.9% | [5] 2.25% | [6] 69.8%
active: [1] 81.9%

[Br][Ni][Br].c1ccc([PH+](CC[PH+](c2ccccc2)c2ccccc2)c2ccccc2)cc1
inactive: [1] -36.1% | [2] -7.15% | [3] -23.8% | [4] 32.2% | [5] 8.9% | [6] 0.9%

CCN(CC)C1C=CCCC1 (centres undefined)
inactive: [1] -18.1% | [2] -8.05% | [3] -20.1% | [4] 0.75% | [5] -11.7% | [6] -7.3%

C[N+](C)(C)CC(=O)O
inactive: [1] -4.3% and -7.25% | [2] -10.6% and 10.3% | [3] -20.4% and -6% | [4] 10.8% and -11.2% | [5] -29.2% and 3.4% | [6] -2.65% and -7%

Clc1cc[c]([Sn]([Cl])([c]2ccc(Cl)cc2)[c]2ccc(Cl)cc2)cc1
active: [1] 98.5% | [2] 98.5% | [3] 98.8% | [4] 97.7% | [5] 97.5% | [6] 98.3%

Oc1cc(Br)c(O)c(Br)c1
inactive: [1] 10.3% | [2] 42.8% | [3] 29.9% | [4] -11% | [5] 36.4% | [6] 41.8%

NC(=NCc1ccccc1)N[N+](=O)[O-]
inactive: [1] -7.3% | [2] 3.65% | [3] -10.6% | [4] 17.7% | [5] 30.7% | [6] -3.15%

CNC(=O)C(CC(C)[N+](C)(C)C)(c1ccccc1)c1ccccc1 (centres undefined)
inactive: [1] 14.2% | [2] 8.4% | [3] 14.5% | [4] 17.9% | [5] 4.85% | [6] 11.4%

O=C(O)C1C2C=Cc3ccccc3C21 (centres undefined)
inactive: [1] 4.5% | [2] 2.9% | [3] -11.3% | [4] -26.6% | [5] -6.2% | [6] 6.45%

O=[N+]([O-])c1cccc2c([N+](=O)[O-])cccc12
inactive: [1] 3.6% | [2] 5.2% | [3] -1.15% | [4] -4.85% | [5] -0.7% | [6] 0.05%

CC1(C)N=C(N)N=C(N)N1c1ccc(CCc2ccc(S(=O)(=O)F)cc2)cc1
inactive: [1] 9.15% | [2] 7% | [3] -7.3% | [4] -6.2% | [5] -8.7% | [6] 7.65%

[Co].[NH2-].[NH2-].[NH2-].[NH2-].[NH2-].[NH2-]
inactive: [1] -5% and 8.1% | [2] -15.3% and 9.05% | [3] -5.4% and 6.25% | [4] -19.8% and 10.1% | [5] 2.3% and 23.4% | [6] -2.9% and -5.85%

CN(Cc1ccccc1)C1=NCCN1
inactive: [1] -1.85% | [2] 7.1% | [3] -2.95% | [4] -47.8% | [5] 15.1% | [6] 9.95%
